Consider three molecules from PubChem BioAssay AID651947 (Broad Institute, 2012).

The structures appear in SMILES notation. Potency and affinity values are given separately. Inconclusive results are not listed. A number with no mark means an inactive call.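 How the source made its calls: active means luminescence drop in HepG2 cells whose fitted half-effect dose is at most twice the top valid dose; inconclusive means flat curve with 30 to 70% signal loss, or unreliable fit; inactive means the rest.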

The assay in a line: HepG2 hepatoma cell viability loss – plate reader, dry powder, cytotoxicity control, dose response (AID 651947). To be noted: ATP luminescence (CellTiter-Glo), 48 h, hits give low values; at 26 µM unless noted. (In ATP-based viability assays light output follows the ATP content of the culture.)
As to `COc1ccc(CSc2nnc(-c3ccccc3)o2)cc1`, the max activity was -24.9% [at 0.195 µM].
The same measure for `c1ccc(CSc2nnc(-c3ccccc3)o2)cc1`: -12.1% [at 1.6 µM]; for `Clc1ccc(-c2nnc(SCc3ccccc3)o2)cc1`: -50.8%.
